The text below walks through data of PubChem BioAssay.

Assay [1] is described as follows: antimalarial activity against Dd2 strain (AID 2302;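 active = growth inhibition above 50% at the single 2 µM test dose, taken to imply half-maximal potency below 2 µM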;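 also: 0% = DMSO untreated growth and 100% = chloroquine plus artemisinin killed control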). The settings on record: P. falciparum Dd2 in RBCs, LDH growth readout, 72 h; at 2 µM; stronger effect = higher value.
Assay [2] can be described thus: human hepatoma cell viability loss – ATP luminescence, cytotoxicity control for P. falciparum antimalarial project, primary screen (AID 2303;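 active = inhibition above 50%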;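 also: 0% = DMSO wells and 100% = digitonin-killed cells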). The settings on record: HepG2 viability, 24-48 h, at 10 µM, stronger effect = higher value.
Assay [3] concerns the target L-lactate dehydrogenase (Plasmodium falciparum (isolate CDC / Honduras)) (UniProt Q27743). The experiment in a line: PfLDH activity inhibition – cell lysate, 3D7 strain, counter-screen for P. falciparum growth inhibition project (AID 2304).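 Also: 0% = vehicle and 100% = reference inhibitor.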 The settings on record: P. falciparum 3D7 crude extract, LDH APAD/NBT absorbance; at 2 µM; stronger effect = higher value. (Counterscreens check selectivity or assay interference.)

Assay [4] is described as follows: inhibition of 3D7 malaria parasite growth – strain 3D7 (AID 2306).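 Also: 0% = DMSO wells and 100% = chloroquine plus artemisinin control wells.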 Particulars: P. falciparum 3D7 erythrocytic growth, LDH absorbance, 72 h; at 2 µM; stronger effect = higher value.
Assay [5] deals with Calcium-dependent protein kinase 1 (Plasmodium falciparum (isolate 3D7)) (UniProt P62344). The experiment in a line: PfCDPK1 kinase inhibitors, biochemical, TCAMS library (AID 1159585; cut-off not given, nearly all actives have IC50 up to about 0.98 µM;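 also: inhibitors leave more ATP so luminescence rises with inhibition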). The settings on record: recombinant PfCDPK1, Kinase-Glo ATP depletion luminescence. For orientation: Kinase-Glo reads ATP consumption through a luciferase reaction.
Calcium-dependent protein kinase 1 (Plasmodium falciparum (isolate 3D7)), sequence (P62344 whole entry, looked up): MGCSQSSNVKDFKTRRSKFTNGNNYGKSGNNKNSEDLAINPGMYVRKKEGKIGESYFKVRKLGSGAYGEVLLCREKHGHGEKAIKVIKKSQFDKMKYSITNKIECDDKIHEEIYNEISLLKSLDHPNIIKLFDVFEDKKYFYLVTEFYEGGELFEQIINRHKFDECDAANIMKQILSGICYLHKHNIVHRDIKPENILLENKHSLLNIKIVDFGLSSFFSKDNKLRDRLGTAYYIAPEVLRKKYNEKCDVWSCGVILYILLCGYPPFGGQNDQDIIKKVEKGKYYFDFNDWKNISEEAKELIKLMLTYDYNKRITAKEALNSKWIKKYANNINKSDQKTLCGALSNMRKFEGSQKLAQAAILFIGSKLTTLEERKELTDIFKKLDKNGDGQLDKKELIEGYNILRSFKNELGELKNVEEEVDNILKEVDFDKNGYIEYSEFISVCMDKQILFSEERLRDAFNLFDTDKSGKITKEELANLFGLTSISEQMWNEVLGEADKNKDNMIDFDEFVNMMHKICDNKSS
In assay [6] the target is Plasmodium falciparum protein kinase 6 (PK6, PF3D7_1337100) (UniProt Q8IDW1). Nature of the assay: PfPK6 kinase inhibitors, biochemical, TCAMS library (AID 1159586). Particulars: recombinant PfPK6, Kinase-Glo ATP depletion luminescence.
Plasmodium falciparum protein kinase 6 (PK6, PF3D7_1337100), sequence (Q8IDW1 1-305): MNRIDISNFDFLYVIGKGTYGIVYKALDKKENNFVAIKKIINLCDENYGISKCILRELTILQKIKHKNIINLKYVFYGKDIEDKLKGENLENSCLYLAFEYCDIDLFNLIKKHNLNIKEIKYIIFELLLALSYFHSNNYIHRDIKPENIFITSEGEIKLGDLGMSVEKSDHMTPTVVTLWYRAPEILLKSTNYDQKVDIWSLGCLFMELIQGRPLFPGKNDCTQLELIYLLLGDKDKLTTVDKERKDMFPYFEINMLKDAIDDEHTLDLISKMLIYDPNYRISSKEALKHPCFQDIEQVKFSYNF
Assay [7] has as its target Protein kinase 7 (PK7), Plasmodium falciparum 3D7 (PF3D7_0213400) (UniProt Q7YTF7). The experiment in a line: inhibition of Plasmodium PK7 catalytic activity – biochemical, TCAMS antimalarial set, Kinase-Glo luminescence (AID 1159587). The settings on record: recombinant PfPK7, Kinase-Glo ATP depletion luminescence.
Assay [8] concerns the target Calcium-dependent protein kinase 4 (Plasmodium falciparum (isolate 3D7)) (UniProt Q8IBS5). Nature of the assay: PfCDPK4 kinase inhibitors, biochemical, TCAMS library (AID 1159588; cut-off not given, nearly all actives have IC50 up to about 0.91 µM). The settings on record: recombinant PfCDPK4, Kinase-Glo ATP depletion luminescence.

A number with no mark means an inactive call. For some of these results: Results with a measured potency or affinity are listed apart. The source made the active and inactive calls. Unless noted, no rule for the calls is given here.

L-lactate dehydrogenase (Plasmodium falciparum (isolate CDC / Honduras)), sequence (Q27743 whole entry, looked up): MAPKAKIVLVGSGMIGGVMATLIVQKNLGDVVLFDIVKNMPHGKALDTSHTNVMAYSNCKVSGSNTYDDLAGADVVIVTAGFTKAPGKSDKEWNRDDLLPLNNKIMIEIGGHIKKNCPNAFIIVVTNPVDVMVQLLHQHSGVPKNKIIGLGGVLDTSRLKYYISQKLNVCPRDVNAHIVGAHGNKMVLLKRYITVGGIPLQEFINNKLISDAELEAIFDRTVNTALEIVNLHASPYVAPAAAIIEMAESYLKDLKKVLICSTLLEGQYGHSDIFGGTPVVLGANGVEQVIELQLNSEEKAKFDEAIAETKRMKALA
Calcium-dependent protein kinase 4 (Plasmodium falciparum (isolate 3D7)), sequence (Q8IBS5 whole entry, looked up): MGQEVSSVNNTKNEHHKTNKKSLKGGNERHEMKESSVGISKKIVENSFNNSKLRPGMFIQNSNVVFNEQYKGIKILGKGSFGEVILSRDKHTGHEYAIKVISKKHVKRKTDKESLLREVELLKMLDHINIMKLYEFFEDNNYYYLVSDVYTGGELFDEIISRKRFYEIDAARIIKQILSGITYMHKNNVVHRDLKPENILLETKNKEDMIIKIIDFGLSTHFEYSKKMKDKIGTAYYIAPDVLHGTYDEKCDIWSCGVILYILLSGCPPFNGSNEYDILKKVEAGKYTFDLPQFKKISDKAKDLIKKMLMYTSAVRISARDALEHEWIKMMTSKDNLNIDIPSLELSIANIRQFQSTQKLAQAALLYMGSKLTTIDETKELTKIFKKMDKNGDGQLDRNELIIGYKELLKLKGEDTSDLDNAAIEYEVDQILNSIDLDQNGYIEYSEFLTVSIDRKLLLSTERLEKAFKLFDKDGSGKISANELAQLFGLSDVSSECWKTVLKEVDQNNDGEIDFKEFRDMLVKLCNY
Protein kinase 7 (PK7), Plasmodium falciparum 3D7 (PF3D7_0213400), sequence (Q7YTF7 1-343): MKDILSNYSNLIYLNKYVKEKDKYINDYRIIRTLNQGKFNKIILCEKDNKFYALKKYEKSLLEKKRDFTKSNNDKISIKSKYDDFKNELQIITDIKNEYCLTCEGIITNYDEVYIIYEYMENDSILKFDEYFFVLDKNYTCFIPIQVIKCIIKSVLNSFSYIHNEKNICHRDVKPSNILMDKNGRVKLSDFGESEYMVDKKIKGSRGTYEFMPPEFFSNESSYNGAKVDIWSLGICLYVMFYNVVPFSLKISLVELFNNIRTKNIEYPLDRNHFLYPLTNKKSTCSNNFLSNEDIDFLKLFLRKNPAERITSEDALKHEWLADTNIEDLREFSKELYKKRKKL

On to `CC(C)CSc1cc(C(=O)Nc2cc(Cl)ccc2O)ccn1`, for which the figures for the growth inhibition in assay [1] and in assay [4] were 34% and 100% (active), respectively. Moreover, the inhibition (usually the relative decrease from the control value, in per cent) in assay [2] was 36%; in assay [3], -2%. The result in assay [5], in assay [6], in assay [7] and in assay [8] was inactive.
Consider `CC(C)Cn1cc(C2CCN(CCN3CCC(CNC(=O)c4ccc(-c5ccc(C#N)cc5)cc4)CC3)CC2)c2ccccc21`, for which the growth inhibition is 98% (active) in assay [1] and 100% (active) in assay [4]. For the same molecule, the figures for the inhibition in assay [2] and in assay [3] were 28% and 8%, respectively. Also, the result in assay [5], in assay [6], in assay [7] and in assay [8] was inactive.
On to `O=S(=O)(NCCN1CCCC1)c1ccc(-c2cccc(CNC3Cc4ccccc4C3)c2)s1`, for which the values for the growth inhibition in assay [1] and in assay [4] were 69% (active) and 98% (active), respectively. The inhibition in assay [2] was 57% (active); in assay [3], 2%. The outcome in assay [5], in assay [6], in assay [7] and in assay [8] was inactive.
Regarding `CC1=C(C(=O)Nc2cc3cn[nH]c3cc2F)C(c2cccc(NS(C)(=O)=O)c2)CC(=O)N1` (stereo not given), the figures for the growth inhibition in assay [1] and in assay [4] were 97% (active) and 96% (active), respectively. For the same molecule, the inhibition in assay [2] is -10%; in assay [3], -4%. Further, the result in assay [5], in assay [6], in assay [7] and in assay [8] was inactive.
In the case of `COc1ccc(CCn2c(=N)c(C(=O)NCc3cccnc3)cc3c(=O)n4ccccc4nc32)cc1`, the growth inhibition in assay [1] was 5%; in assay [4], 98% (active). The inhibition is 16% in assay [2] and -2% in assay [3]. Further, the result in assay [5], in assay [6], in assay [7] and in assay [8] was inactive.
Turning to `O=C(Nc1cccc(Cl)c1)N(CCCn1ccnc1)Cc1csc(-c2ccc(CNCc3ccccc3)cc2)n1`, the growth inhibition is 45% in assay [1] and 102% (active) in assay [4]. The inhibition in assay [2] was 11%; in assay [3], 4%. The result in assay [5], in assay [6], in assay [7] and in assay [8] was inactive.
As to `FC(F)(F)c1ccc(-c2cncc(-c3ccc(C(F)(F)F)cc3)n2)cc1`, the growth inhibition in assay [1] is 97% (active); in assay [4], 98% (active). The inhibition in assay [2] is 9%; in assay [3] it was -7%. In addition, the outcome in assay [5], in assay [6], in assay [7] and in assay [8] was inactive.
Consider `COc1ccc2nccc([C@@H](O)CN3CCC(NC(=O)c4ccc5cc[nH]c5c4)CC3)c2c1`, for which the growth inhibition in assay [1] was 23%; in assay [4], 91% (active). Moreover, the inhibition is 21% in assay [2] and -6% in assay [3]. Also, the outcome in assay [5], in assay [6], in assay [7] and in assay [8] was inactive.
Consider `NC1=NC(Cc2ccccc2)N(c2ccc(Cl)cc2)C(N)=N1` (stereo not given), for which the growth inhibition is 4% in assay [1] and 93% (active) in assay [4]. The inhibition in assay [2] is 21%; in assay [3] it was -2%. The outcome in assay [5], in assay [6], in assay [7] and in assay [8] was inactive.
Turning to `N[C@@H](COc1cccc2c(-c3ccncc3)c(-c3cccc(NC(=O)Nc4ccccc4)c3)nn12)c1ccccc1`, the growth inhibition is 71% (active) in assay [1] and 101% (active) in assay [4]. Further, the inhibition is 9% in assay [2] and 2% in assay [3]. Also, the outcome in assay [5], in assay [6], in assay [7] and in assay [8] was inactive.
Consider `Cc1cc(N2CCCCC2)nc2ccc(NC(=O)c3cc(=O)c4ccccc4o3)cc12`, for which the values for the growth inhibition in assay [1] and in assay [4] were 19% and 98% (active), respectively. The figures for the inhibition in assay [2] and in assay [3] were 15% and -7%, respectively. Further, the outcome in assay [5], in assay [6], in assay [7] and in assay [8] was inactive.
As for `Nc1c2c(nc3ccc(C(=O)Nc4cc(I)c(O)c(I)c4)cc13)CCCC2`, the values for the growth inhibition in assay [1] and in assay [4] were 64% (active) and 96% (active), respectively. Further, the inhibition in assay [2] was 14%; in assay [3] it was 0%. Besides, the outcome in assay [5], in assay [6], in assay [7] and in assay [8] was inactive.
On to `CC(C)(C)c1ccc(C(=O)Nc2ccc3nc4c(c(N)c3c2)CCCC4)cc1`, for which the growth inhibition was 99% (active) in assay [1] and 100% (active) in assay [4]. Moreover, the inhibition in assay [2] is 21%; in assay [3], -4%. In addition, the outcome in assay [5], in assay [6], in assay [7] and in assay [8] was inactive.
For `O=C(/C=C/c1ccc(Cl)c(Cl)c1)NCCCCCN1CCC(c2[nH]nc(-c3ccccc3)c2Br)CC1`, the growth inhibition is 23% in assay [1] and 95% (active) in assay [4]. Besides, the inhibition was 100% (active) in assay [2] and 1% in assay [3]. In addition, the outcome in assay [5], in assay [6], in assay [7] and in assay [8] was inactive.
With `COc1ccc2nccc([C@@H](O)CN3CCC(NCc4ccc5c(c4)NC(=O)C(C)S5)CC3)c2c1` (stereo not given in full), the growth inhibition in assay [1] is 72% (active); in assay [4], 99% (active). Also, the figures for the inhibition in assay [2] and in assay [3] were 7% and 2%, respectively. Moreover, the result in assay [5], in assay [6], in assay [7] and in assay [8] was inactive.
For the molecule `CCOc1ccc2nc(C)cc(NN=Cc3ccccc3F)c2c1`, the growth inhibition in assay [1] is 99% (active); in assay [4], 101% (active). In addition, the figures for the inhibition in assay [2] and in assay [3] were 0% and -3%, respectively. Besides, the outcome in assay [5], in assay [6], in assay [7] and in assay [8] was inactive.
On to `COc1cc(F)c2ncc(Cl)c([C@@H](O)CN3CCC(NCc4cc5c(cn4)OCCO5)CC3)c2c1`, for which the growth inhibition in assay [1] is 100% (active); in assay [4] it was 101% (active). The inhibition in assay [2] is 11%; in assay [3] it was 2%. Also, the outcome in assay [5], in assay [6], in assay [7] and in assay [8] was inactive.
With `c1ccc(C2CCN(Cc3ccc(-c4c[nH]c5nc(NC6CCCC6)ncc45)cc3)CC2)cc1`, the growth inhibition in assay [1] was 9%; in assay [4] it was 82% (active). In addition, the figures for the inhibition in assay [2] and in assay [3] were 39% and -1%, respectively. For the same molecule, the result in assay [5], in assay [6], in assay [7] and in assay [8] was inactive.
Turning to `C[C@@H]1CN(c2cnn(Cc3ccc(NC(=O)Nc4cccc(C(F)(F)F)c4)cc3)c(=O)c2Cl)C[C@H](C)N1`, the results for the growth inhibition in assay [1] and in assay [4] were 31% and 86% (active), respectively. Further, the figures for the inhibition in assay [2] and in assay [3] were -10% and -7%, respectively. The outcome in assay [5], in assay [6], in assay [7] and in assay [8] was inactive.
Regarding `O=C(/C=C/c1ccc(Cl)c(Cl)c1)NCCCCCN1CCC(NC(=S)Nc2ccc(Cl)cc2Cl)CC1`, the growth inhibition in assay [1] is 47%; in assay [4], 99% (active). For the same molecule, the inhibition in assay [2] is 53% (active); in assay [3], -1%. Besides, the outcome in assay [5], in assay [6], in assay [7] and in assay [8] was inactive.
